Bioassay records as filed in PubChem.
TDP1 cell CPT = DT40-hTDP1 cell growth loss with CPT | actives 12% (n = 420,000) | chicken DT40 Tdp1-/-;hTDP1 cells + 20 nM CPT, ATP luminescence, 48 h | Potency, µM (series often up to 46.2 µM), for inactives: top-dose activity change, negative = growth inhibition, most hits filed as inhibitors; note: potency is the fitted concentration of half-maximal effect; nearly all actives have a fitted effect of over 55% in size
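Chicken DT40 Tdp1-/- cells stably complemented with human TDP1 were seeded at 400 cells/well in medium containing 20 nM camptothecin, exposed to pin-transferred compounds, and grown at 37 °C for at least 48 hr. Viability was read as ATP luminescence.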
DT40 TDP1 no CPT = qHTS for Inhibitors of human tyrosyl-DNA phosphodiesterase 1 (TDP1): qHTS in cells in absence of CPT; DT40 Tdp1-/- hTDP1 cells, no CPT, ATP luminescence, 48 h; Potency, µM (doses to about 46.2 µM), for the others: at the highest dose activity change, negative = growth inhibition, hits mostly inhibitors; actives 15% (n = 420,000); note: potency is the fitted concentration of half-maximal effect; nearly all actives have a fitted effect of over 55% in size
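Growth of hTDP1-complemented DT40 Tdp1-knockout cells is measured by ATP luminescence after at least 48 hr compound exposure at 37 °C, with DMSO substituting for the 20 nM CPT used in the parallel screen.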
ALOX12 inh = ALOX12 (human) lipoxygenase inhibition; actives 1.1% (n = 580,000); P18054; purified 12hLO, xylenol orange hydroperoxide absorbance; AID 1671190; Potency, µM (titrated, usually from 108 µM), without a hit: at the highest dose activity change, negative = inhibition, actives largely listed as inhibitors; note: potency is the fitted concentration of half-maximal effect
Target sequence (P18054 whole entry, looked up): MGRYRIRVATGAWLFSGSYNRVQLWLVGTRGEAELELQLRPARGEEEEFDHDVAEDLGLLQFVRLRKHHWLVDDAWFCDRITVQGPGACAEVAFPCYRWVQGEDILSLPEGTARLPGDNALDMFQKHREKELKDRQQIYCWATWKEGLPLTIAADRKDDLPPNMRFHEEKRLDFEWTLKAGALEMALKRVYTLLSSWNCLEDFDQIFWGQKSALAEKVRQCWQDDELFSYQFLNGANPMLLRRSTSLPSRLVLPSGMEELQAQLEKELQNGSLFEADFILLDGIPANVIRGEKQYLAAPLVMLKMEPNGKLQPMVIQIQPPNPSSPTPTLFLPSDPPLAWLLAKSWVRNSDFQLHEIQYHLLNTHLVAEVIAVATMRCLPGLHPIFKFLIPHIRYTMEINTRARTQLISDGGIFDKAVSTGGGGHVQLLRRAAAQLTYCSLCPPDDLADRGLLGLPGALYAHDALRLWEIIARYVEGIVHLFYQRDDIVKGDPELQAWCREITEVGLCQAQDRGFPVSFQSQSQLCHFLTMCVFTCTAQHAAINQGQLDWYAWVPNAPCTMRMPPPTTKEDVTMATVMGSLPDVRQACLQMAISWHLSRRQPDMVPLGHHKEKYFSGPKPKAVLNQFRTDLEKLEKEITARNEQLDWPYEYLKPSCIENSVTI
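Purified human 12hLO at 150 nM in 25 mM Hepes, 0.01% Triton X-100, pH 7.0, preincubated 15 min at room temperature with compound. Reaction started with 40 uM arachidonic acid, 30 min at room temperature. Hydroperoxide measured by Fe-xylenol orange, 573/405 nm absorbance ratio.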
IL1B secr inh = inhibitors of inflammasome signaling (IL-1 beta secretion). THP-1 LPS/ATP IL-1B secretion, AlphaLISA, 16 h; stronger effect = lower value. activity change, % at 57.5 µM. actives 4.7% (n = 360,000). AID 743279; in the data active = activity change below about -50%; inconclusive = mostly about -30% to -49%
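Secreted IL-1B measured by AlphaLISA bead assay after 16 h compound exposure of THP-1 cells; compounds (final up to 57.5 uM) added 1 h before LPS (250 ng/mL) and ATP (1.25 mM) stimulation; lower signal means less secretion.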
HT1080-NT tox = kills 2HG-producing HT-1080-NT fibrosarcoma cells; HT-1080-NT fibrosarcoma viability, CellTiter-Glo ATP luminescence, 48 h; actives 1.6% (n = 360,000); Potency, µM (titrated, usually from 46.1 µM), without a hit: at the top dose activity, negative = less viability, most hits filed as cytotoxic;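 note: NT is the 2HG producing partner of a matched IDH1 knockdown line; potency is the fitted concentration of half-maximal effect; 0% = DMSO-treated cells and -100% = media-only wells without cells; nearly all actives have a fitted effect of over 55% in size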
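Toxicity toward the 2HG-producing NT line was scored as %Activity, normalised to DMSO and no-cell wells, from CellTiter-Glo luminescence after 48 hours' treatment.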
HT1080 IDH1KD tx = toxicity to HT-1080 IDH1 knockdown cells (counter line). Potency, µM (highest dose often 46.1 µM), without a hit: top-dose activity, negative = toxicity, most hits filed as cytotoxic. AID 686971. HT-1080 IDH1 knockdown viability, ATP luminescence, 48 h. actives 2% (n = 360,000);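 note: potency is the fitted concentration of half-maximal effect; 0% = DMSO wells and -100% = cell-free medium wells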
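Knockdown cells (IDH1KD HT-1080) received compounds 2 h after plating at 750 cells/well and were kept 48 h at 37 °C in 5% FBS RPMI. A CellTiter-Glo luminescence read gave % activity for curve fitting.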
The depositor's hits bear a star; ? = inconclusive; . = not tested or not shown; [ ] = another dose, or the depositor's remark. This excerpt belongs to a sample that is enriched for hits. Unless noted, calls come from the whole dose curve; as a rule, active = well fitted curve in the direction sought with a large enough effect; inconclusive = small, poorly fitted or top-dose-only effect, or another doubt; inactive = no such curve, though single readings can be large; an effect the other way counts as inactive or inconclusive. Unless noted, % is set by controls: 0 for no effect and ±100 for the full control effect.

SMILES	TDP1 cell CPT	DT40 TDP1 no CPT	ALOX12 inh	IL1B secr inh	HT1080-NT tox	HT1080 IDH1KD tx
CCCc1nc2ccccc2c(C(=O)OC(C)C(=O)NC(N)=O)c1CC (stereo not drawn)	.	.	-8%	.	.	.
Cc1ccccc1-n1c(SCC(=O)O)nc2sc3c(c2c1=O)CCCC3	-18%	-1%	0%	24	-19%	2%
Cc1[nH]c2ccccc2c1/C=C(\C#N)c1nc2ccccc2[nH]1	.	.	-24%	.	.	.
N#C/C(=C/c1ccc(N2CCCCC2)o1)c1cccc(F)c1	10µM*	15µM*	10µM*	-28	?	4µM*
COc1ccc(NC(=O)N2CCCC(c3nc(-c4ccc(C(C)C)cc4)no3)C2)cc1 (stereo not drawn)	?	21µM*	2%	-50*	11µM*	?
CC(C)CCN1C(=O)CC[C@]2(C(=O)N3CCC(C)CC3)CCCC[C@@H]12	.	.	71%	.	.	.
c1csc(-c2cn3ccc4ccccc4c3n2)c1	-14%	-19%	-12%	-62*	-19%	-29%
Cc1ccc(-c2nc(CSc3nncn4c3cc3occc34)c(C)o2)cc1	?	-30%	-22%	.	.	.
COc1ccc2nc(C)cc(Nc3ccc(C(=O)O)cc3)c2c1	10%	-1%	-10%	1	6%	10%
O=C(NC1CCCC1)c1cc2c(Cl)nc3ccccc3c2s1	.	.	-7%	.	.	.
CCN(c1ccccc1)c1nnc(NC(=O)Nc2ccc(OC)c(OC)c2)s1	.	.	76%	.	.	.
COc1cc(N/N=C(\C)c2ccc(N)cc2)nc(-c2ccccc2)n1	23µM*	18µM*	120%	?	-2%	-25%
O=C(Nc1cccc([N+](=O)[O-])c1)c1cc2ccccc2cc1O	4.1µM*	2.6µM*	?	?	3.7µM*	3.7µM*
CSc1nc(NCC(C)C)c2c3c(sc2n1)CN(C)CC3	21µM*	?	-7%	3	-30%	?
Cc1ccc(OCC(=O)Nc2ccc3c(c2)nc(CCNC(=O)c2ccco2)n3C)cc1	?	?	0%	.	.	.
CCOC(=O)C1CCCN(S(=O)(=O)c2ccc(OC)cc2)C1 (stereo not drawn)	-22%	-15%	22%	0	11%[9.24 µM]	8%
COc1ccc(C(=O)N2CCC3(CC2)C(OC)C(=O)N3c2cccc(F)c2)cn1 (stereo not drawn)	.	.	34%	.	.	.
Cc1cc(C)c2oc(C(=O)Nc3nc4ccc(Cl)cc4s3)cc(=O)c2c1	9%	7%	-8%	.	.	.
O=C1NC(=O)C(=Cc2ccc(Cl)cc2Cl)S1	?	?	40µM*	-28	?	-19%
CC(OC(=O)c1sc2cc(F)ccc2c1Cl)C(N)=O (stereo not drawn)	.	.	-8%	.	.	.
CCOC(=O)c1csc(N)n1	10%	-9%	-14%	5	12%	5%
O=C(c1cccc(-n2cnnc2)c1)N1CCOC(c2ccc(F)cc2)C1 (stereo not drawn)	.	.	24%	.	.	.
COCCNC(=O)[C@@H]1CCC[C@@H](NC(=O)c2cncnc2)CN(C)C(=O)C1	.	.	4%[176 µM]	.	.	.
COC(=O)COc1ccccc1C(=O)Nc1ccc(OC)cc1	-1%	-3%	-13%	39	12%	23%
C=CCn1c(C)cc(C(=O)CSc2nc3ccccc3[nH]2)c1C	21µM*	9.2µM*	6%	-65*	4%	?
SMILES	TDP1 cell CPT	DT40 TDP1 no CPT	ALOX12 inh	IL1B secr inh	HT1080-NT tox	HT1080 IDH1KD tx
CCN(c1ccccc1)S(=O)(=O)c1cc(Br)cc2c1N(C(=O)C1CC1)CC2	16µM*	18µM*	-16%	.	.	.
O=C(NCc1ccc(Br)cc1)c1n[nH]c2c1CCCC2	.	.	29%	.	.	.
CC(C)c1nn2c(=O)cc(COC(=O)C3CCCCC3)nc2s1	-17%	-2%	-28%	.	.	.
Cc1ccccc1-c1nc(CN2CCC(C(=O)NCCC3=CCCCC3)CC2)c(C)o1	18µM*	18µM*	-14%	-61*	-2%	-1%
COc1ccc(NC(=O)CCc2nc3cccnc3n2Cc2cccs2)c(OC)c1	?	?	-3%	.	.	.
O=C1NC[C@H](Cc2ccccc2)N(CCc2cccc(F)c2)C1=O	-14%	-4%	-4%	5	2%	9%
O=C(Cc1cc(C(F)(F)F)cc(C(F)(F)F)c1)Nc1c(-c2ccccc2)[nH][nH]c1=O	-3%	-15%	7%	19	-1%	-2%
COC(=O)c1[nH]c2cccc(OC)c2c1NC(=O)CCN1CCN(c2ccccc2OC)CC1	10µM*	13µM*	-14%	-1	-10%	?
COCCCNC(=S)Nc1cc2oc3ccccc3c2cc1OC	8.2µM*	6.5µM*	419%	-3	2.3µM*	12µM*
Oc1[nH]c2ccc(Br)cc2c1N=Nc1ccc(C(F)(F)F)cn1	?	?	-3%	-57*	2%	-8%
CC1CCC(NCCNC(=O)c2ccco2)CC1 (stereo not drawn)	17%	12%	2.8µM*	-7	10%	5%
COc1cccc(N2CCN(CC(=O)c3c[nH]c4ccc(OC)cc34)CC2C)c1 (stereo not drawn)	21µM*	21µM*	?	-2	?	?
CCN(CCO)C(=O)c1ccc2nc(Cc3cccc(Cl)c3)oc2c1	0%	-26%	24%	20	6%	-6%
CCC1(C(=O)Nc2cc(OC)ccc2OC)CCCCC(=O)N1 (stereo not drawn)	.	.	-8%	.	.	.
COc1ccc(CC2(CO)CCN(C(C)Cc3ccc(Cl)cc3)CC2)cc1 (stereo not drawn)	?	?	?	-67*	?	?
O=C(CCC(=O)Nc1ccc(F)cc1)N/N=C/c1ccccc1O	?	?	1%	150	-1%	-16%
CC(C)CC1=NN(C(=O)c2ccncc2)C(O)(C(F)(F)F)C1 (stereo not drawn)	2.9µM*	3.3µM*	32%	-11	-14%	-2%
O=C(CC1(CC(=O)N2CCOCC2)CCCC1)Nc1ccccc1	2%	26%	14%	-15	3%	1%
